This is a sample that favours compounds with a hit; in the whole collection about 1.3% have one here.
BRCA1 expr up: qHTS Assay to Identify Small Molecule Activators of BRCA1 Expression; MCF7-BRCA1-FFLuc reporter, luminescence, 48 h; response scale: scaled: vehicle 0%, 10 µM genistein 100%; Potency, µM (top dose mostly 46.1 µM), inactives show at the top dose activation, usual class: activators; 1.1% of 380,000 active; AID 624202, 2012; active means well fitted activation curve with a large enough effect; inconclusive means small, poorly fitted or top-dose-only effect; inactive means no such curve, though single readings can be large or run the other way; further: potency means the concentration at half of the fitted maximal effect; nearly all actives have a fitted effect of over 80% in size
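First, MCF7-BRCA1-FFLuc cells (2000/well) attach for 2 h; next, compounds are pin-added and incubated 48 h at 37 °C; finally, luciferase reagent is added and luminescence read after 15 min.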
TRPML1 blocker: qHTS for Inhibitors of the Human Mucolipin Transient Receptor Potential 1 (TRPML1); TRPML1-inducible cells, Ca2+ dye fluorescence, FDSS; hits give low values; inhibition of EC80 agonist-evoked calcium signal; activity change, negative = inhibition, % (concentration not given with the values); 0.02% of 390,000 active; in the data active means activity change below about -50%; inconclusive means between about -30% and that limit;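 further: stimulus is agonist 54-4 at its EC80 concentration; on the % scale 0 is the no-effect control and ±100 the full control effect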
Target sequence (Q9GZU1 whole entry, looked up): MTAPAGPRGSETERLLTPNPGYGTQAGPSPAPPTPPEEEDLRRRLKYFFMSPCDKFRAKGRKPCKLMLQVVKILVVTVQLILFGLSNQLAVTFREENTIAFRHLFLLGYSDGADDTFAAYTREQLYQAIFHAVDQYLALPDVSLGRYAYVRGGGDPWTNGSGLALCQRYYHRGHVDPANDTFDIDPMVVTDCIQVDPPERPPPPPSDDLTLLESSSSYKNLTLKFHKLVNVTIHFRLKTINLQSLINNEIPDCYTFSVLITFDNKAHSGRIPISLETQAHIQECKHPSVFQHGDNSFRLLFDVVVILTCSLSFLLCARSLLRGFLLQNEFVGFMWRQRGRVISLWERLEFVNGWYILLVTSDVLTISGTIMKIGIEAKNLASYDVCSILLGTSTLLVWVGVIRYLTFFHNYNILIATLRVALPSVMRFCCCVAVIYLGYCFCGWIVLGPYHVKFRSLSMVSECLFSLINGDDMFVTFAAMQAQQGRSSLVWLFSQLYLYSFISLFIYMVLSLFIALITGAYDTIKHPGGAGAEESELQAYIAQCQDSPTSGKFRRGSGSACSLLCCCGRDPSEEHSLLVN
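Tet-induced TRPML1-DL cells loaded with Ca8 no-wash calcium dye were read kinetically on FDSS. Compound addition was followed by EC80 agonist 54-4 (4 uM final); inhibition was read over 110 s.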
PKM2 activator: qHTS Assay for Activators of Human Muscle isoform 2 Pyruvate Kinase. Pyruvate kinase PKM (Homo sapiens), P14618. purified PKM2, Kinase-Glo ATP luminescence, activation; response scale: 0% is enzyme alone, no compound. Potency, µM (series often up to 57.5 µM), for inactives: at the top dose activation, hits mostly activators. 0.34% of 260,000 active; active means well fitted activation curve with a large enough effect; inconclusive means small, poorly fitted or top-dose-only effect; inactive means no such curve, though single readings can be large or run the other way; further: potency means the concentration at half of the fitted maximal effect; on the % scale 0 is the no-effect control and ±100 the full control effect; nearly all actives have a fitted effect of over 55% in size
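Purified hPK-M2 (>95%) run at intermediate activity with 0.1 mM ADP and 0.5 mM PEP in 50 mM imidazole pH 7.2, KCl, MgCl2; 1 h room temperature. ATP formed read by Kinase-Glo luminescence; normalized to uninhibited and no-enzyme controls.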
PTAP TSG101 blk: qHTS Assay for Iinhibitors of HIV-1 Budding by Blocking the Interaction of PTAP/TSG101. Tumor susceptibility gene 101 protein (Homo sapiens), Q99816. Fluorescence polarization, FITC-PTAP peptide / Tsg101 binding. Potency, µM (top dose mostly 115 µM), for inactives: top-dose activity change, negative = inhibition, most hits filed as inhibitors. 340,000 tested, under 10 active; active means well fitted inhibition curve with a large enough effect in the main read-out, with a control signal flat, not every such curve was filed as active; inconclusive means small, poorly fitted or top-dose-only effect, or effect the other way, or a change in a side signal; inactive means no such curve, though single readings can be large or run the other way; further: potency means the concentration at half of the fitted maximal effect; % of control where 0% means no effect
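Fluorescence polarization binding of Tsg101 binding domain (10 uM final) to FITC-labeled PTAP peptide (50 nM final) in HEPES pH 7.5 buffer with NaCl, Tween 20, EDTA, TCEP. Compounds added before peptide; binding 20 min at RT.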
TRPML1 agonist: qHTS for Agonists of the Human Mucolipin Transient Receptor Potential 1 (TRPML1); Mucolipin-1 (Homo sapiens), Q9GZU1; 0.12% of 410,000 active; activation, % (test concentration not listed); TRPML1-expressing cells, Ca2+ dye fluorescence, FDSS; AID 624414, 2012; further: 0% is about no effect
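TRPML1-DL cells, Tet-induced overnight (~16 h, 37 degrees C), loaded 45-90 min at room temperature with Ca8 no-wash calcium dye plus quencher. FDSS fluorescence: 10 s baseline, compound pin-transfer, 110 s agonist read, then EC80 54-4 (4uM final) and 110 s antagonist read.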
IL-2 act: qHTS of IL-2 Activators; IL-2 activation reporter assay, cell-based qHTS; stimulated with anti-CD3/CD4/CD28 beads; in transgenic mouse T cells; activation, % (series mostly up to about 46 µM); 0.065% of 360,000 active; further: 0% is about no effect
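Unstimulated transgenic mouse T cells preincubated 60 min with compound, then stimulated with anti-CD3/anti-CD4-coated beads plus anti-CD28 for 18 h at 37 degrees C. IL-2 response read as EGFP and DsRed fluorescence by plate cytometry.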
* hit, by the source's call; ? = inconclusive; . = no result shown. Unless noted, no stated cut-off is given here; in the data, active means activation above about 50%; inconclusive means mostly about 30% to 49%; inactive means weaker than that.

SMILES	BRCA1 expr up	TRPML1 blocker	PKM2 activator	PTAP TSG101 blk	TRPML1 agonist	IL-2 act
N#CCCN(C(=O)CSc1ccc2c(c1)OCCO2)c1ccccc1	3%	14	-1%	-7%	0	-2
Nc1ccc(NC(=O)NC2CCCCC2)cc1[N+](=O)[O-]	4µM*	-11	-14%	-4%	-1	-1
Cc1cccc(NC(=O)C(=O)NCC2CCCO2)c1 (stereo not given)	2.2µM*	2	-10%	0%	-1	1
Cc1ccccc1N=Cc1cccc(O)c1O	-20%	-2	17%	-5%	-1	-1
COc1ccccc1NS(=O)(=O)c1cc(NC(=O)c2[nH]c(C)c(C(C)=O)c2C)ccc1N1CCOCC1	-82%	-3	16µM*	-1%	1	-3
Cc1ccccc1OCCn1nc(C(=O)O)c2ccccc2c1=O	4%	20	11%	-4%	4	-1
CCCCn1nnnc1C(c1ccccc1)N1CCN(C)CC1 (stereo not given)	23%	.	.	.	-1	-1
COc1cccc(-c2nnc(SCC(=O)N3CCOCC3)o2)c1	13µM*	12	1%	-2%	0	1
Cc1nc2ccc(NC(=O)CCS(=O)(=O)c3ccc(Cl)cc3)cc2s1	-22%	18	-4%	-5%	2	-1
Cc1ccc(NC(=O)CSc2ncccn2)c([N+](=O)[O-])c1	11µM*	-9	17%	1%	-1	-1
C[C@@H]1[C@H](c2ccccc2)OCCS(=O)(=O)N1Cc1cccc(Cl)c1	.	.	.	.	-1	.
COc1ccc(OC)c(CNc2ncnc3onc(C)c23)c1	.	8	.	.	0	.
COc1cc2nc(N3CCOCC3)nc(NC3CCN(C)CC3)c2cc1OC	5%	.	.	.	0	.
CN(C=O)c1ccc(CSc2ccccc2)cc1	8.9µM*	-7	.	-8%	2	-1
COc1ccc(-c2csc(N(C)C(=O)c3cccs3)n2)cc1	10µM*	53	30%	-1%	1	1
Cc1ccc(S(=O)(=O)N2CCN(c3nc(-c4cscn4)nc4ccccc34)CC2)cc1	0%	.	.	.	0	.
O=C(NCCc1ccccc1)c1noc2c1CCCCC2	4µM*	14	-14%	-6%	3	-1
O=[N+]([O-])c1ccc(/C=C/C2=NN(c3ccccc3)C(c3ccco3)C2)cc1 (stereo not given)	29%	-13	-9%	10%	60*	6
O=C(Nc1ccc2nc3n(c(=O)c2c1)CCCC3)c1ccccc1F	?	.	.	0%	.	-2
Cc1ccc(SCc2cn3cc(Cl)ccc3n2)cc1	10µM*	-5	17%	-1%	1	0
COc1ccc(NC(=O)C2(C)Cc3c(-c4ccc(N(C)C)cc4)ccnc3O2)cn1 (stereo not given)	-6%	20	.	.	1	0
Cc1ccc2nc(SCC(=O)Nc3ccc4c(c3)OCCO4)[nH]c2c1	66%	10	4%	-5%	1	-2
COC(=O)CNC(=O)C1CCN(C(=O)OCc2ccccc2)CC1	96%	49	0%	-4%	0	0
O=S(=O)(c1ccccc1)n1ccc(-c2cnc(-c3ccccc3)s2)n1	7.9µM*	-10	-2%	-12%	3	2
CSc1nc2ccc3nc(NC(=O)c4ccc(Cl)s4)sc3c2s1	-24%	7	-2%	1%	-1	0
SMILES	BRCA1 expr up	TRPML1 blocker	PKM2 activator	PTAP TSG101 blk	TRPML1 agonist	IL-2 act
CCOC(=O)c1ccc(NC(=O)c2ccc(NC(=O)c3ccccc3)cc2)cc1	18%	-8	4%	-2%	1	-1
O=C(O)c1ccc2c(c1)C(=O)N(CCc1c[nH]c3ccccc13)C2=O	7.9µM*	-13	.	-9%	0	1
CCC1CCCCN1C(=O)CSc1nnc(-c2ccco2)o1 (stereo not given)	3.2µM*	-23	11%	-10%	0	-1
COc1cccc2cc(C(=O)Nc3cc(C)cc(C)c3)/c(=N/NS(=O)(=O)c3ccccc3)oc12	10%	-8	.	0%	0	3
Cc1cc(C)cc(N2CCn3c2nc2c3c(=O)n(Cc3c(F)cccc3Cl)c(=O)n2C)c1	.	7	.	.	0	.
Cc1cc2c(cc1S(=O)(=O)Nc1cccc(C)c1C)OCC(=O)N2	-9%	-1	?	-6%	0	-1
c1ccc(OCc2nnc(-c3ccccc3)o2)cc1	7.1µM*	-6	5%	3%	2	-2
C=C1C=C(C(F)F)n2ncc(C(=O)NCc3ccc(Cl)cc3)c2N1	-6%	.	.	.	-1	.
O=CC(=O)c1ccc(Br)cc1	6%	.	.	.	0	.
Fc1ccc(-c2cnn3c(-c4cccs4)ccnc23)cc1	1%	7	-19%	-1%	1	106*
COc1ccc(S(=O)(=O)N(Cc2nc(-c3cccc(C)c3)no2)C2CCCCC2)cc1	.	27	.	.	4	.
O=C(OCC(=O)N1CCCC1)c1c(Cl)cccc1Cl	-29%	19	-9%	-4%	0	0
CC1CC(C)CN(C(=O)COC(=O)c2c[nH]c3ccccc23)C1 (stereo not given)	-28%	-3	.	-9%	1	0
CCCCn1nnnc1C(c1ccccc1)N1CCN(c2ncc(C(F)(F)F)cc2Cl)CC1 (stereo not given)	-23%	.	.	.	68*	-1
CC(C)Sc1nnc(NC(=O)c2ccc3c(c2)OCO3)s1	2.5µM*	3	-6%	2%	-1	0
OC(Br)C(O)C(O)N1CCCc2ccccc21 (stereo not given)	.	.	.	.	-1	.
O=C(CCc1ccccc1)NCCSc1ccccc1	5.6µM*	22	-13%	-3%	3	-1
CC1Sc2ccc(C(=O)OCc3ccccc3Cl)cc2NC1=O (stereo not given)	6.3µM*	-9	.	0%	2	-1
CCCN1C(C(=O)c2ccccc2)=C(OC(=O)COc2ccc(C)cc2)c2ccccc2S1(=O)=O	.	-4	.	.	0	.
Cc1cc(C(C)C)n2c(nc3ccccc32)c1C#N	.	.	-4%	.	.	.
O=c1oc2cc(S(=O)(=O)NCCCO)ccc2c2ccc(S(=O)(=O)NCCCO)cc12	14%	12	14µM*	-1%	1	0
COC(=O)c1c(C)sc(-c2c(-c3ccc(F)cc3)[nH]c3[nH]c(=O)[nH]c(=O)c23)c1O	.	-2	.	.	9	.
COc1ccc(N2CCN(C(c3ccccc3)c3nnnn3C(C)(C)C)CC2)cc1 (stereo not given)	0%	.	.	.	2	0

Screens as filed in PubChem BioAssay.
